This is a sample that favours compounds with a hit; in the whole collection about 28% have one here.
PLK1 PBD inh = blocks phosphopeptide binding to human Plk1 polo box domain; Plk1 PBD phosphopeptide binding, fluorescence polarization; inhibition, %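 (tested at about 20 µM)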; 0.13% of 97,000 active; AID 693; in the data active means inhibition above about 34%, passing the limit was not always enough
CYP2C19 inhib = inhibitors of human CYP2C19; 21% of 96,000 active; P33261; CYP2C19 Supersomes, luciferin-H EGE luminescence, 30 min; inhibition, % at 5 µM;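 active means CYP2C19 inhibition above a set limit at 5 µM in the primary screen, cut at about 50% in these data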;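 further: plate controls were negative control wells for no effect and 2.5 mM tranylcypromine positive control for full effect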
PLK1 inh = inhibitors of human PLK1 kinase. inhibition, % at 10 µM. 0.53% of 97,000 active. recombinant PLK1 kinase, TR-FRET peptide phosphorylation;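 active means inhibition of 50% or more in the single-concentration screen; inactive means inhibition below 50%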;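 further: 0% = DMSO max control and 100% = H-89 dihydrochloride min control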
CYP2C9 inh = inhibitors of human CYP2C9. CYP2C9 Supersomes, luciferin-H conversion, luminescence. inhibition, % at 5 µM. 20% of 96,000 active. AID 777;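 active means blocking of liver enzyme CYP2C9 beyond about 50% at 5 µM, limit read from the data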
Target sequence (P11712 whole entry, looked up): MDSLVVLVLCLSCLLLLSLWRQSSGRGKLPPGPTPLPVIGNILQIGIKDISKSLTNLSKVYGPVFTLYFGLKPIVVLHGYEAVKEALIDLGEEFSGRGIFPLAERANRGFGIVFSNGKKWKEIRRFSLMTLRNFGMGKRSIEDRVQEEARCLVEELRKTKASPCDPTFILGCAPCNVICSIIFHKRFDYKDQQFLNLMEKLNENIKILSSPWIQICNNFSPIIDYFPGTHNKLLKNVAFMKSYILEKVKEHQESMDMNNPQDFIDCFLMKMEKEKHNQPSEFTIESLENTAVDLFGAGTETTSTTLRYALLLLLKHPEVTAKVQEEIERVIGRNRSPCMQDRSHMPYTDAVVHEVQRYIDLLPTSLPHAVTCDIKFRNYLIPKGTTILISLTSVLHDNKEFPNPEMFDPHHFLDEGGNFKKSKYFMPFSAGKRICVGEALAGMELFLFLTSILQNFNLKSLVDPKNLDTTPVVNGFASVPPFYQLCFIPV
CYP2C9 activ = activators of human CYP2C9 | recombinant CYP2C9, luciferin-H conversion, luminescence; stronger effect = higher value; factor 1 = untreated enzyme, 0 = blocked | 1.4% of 96,000 active | P11712 | activation factor at 5 µM;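 active means activation factor of 2 or more for CYP2C9 at a 5 µM dose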;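 further: 0 = sulfaphenazole-blocked wells and 1 = vehicle-only wells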
CYP2C19 activ = activators of human cytochrome P450 2C19 | 96,000 tested, under 10 active | P33261 | activation factor at 5 µM | recombinant CYP2C19, luciferin-H EGE luminescence; stronger effect = higher value; 0 = fully inhibited enzyme, 1 = untreated enzyme;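 active means activation factor of at least 2 at 5 µM in the primary screen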;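 further: 0 = wells with 2.5 mM tranylcypromine and 1 = vehicle-only wells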
* marks the source's active call; other numbers are inactive results; nt = not tested or not shown.

SMILES | PLK1 PBD inh | CYP2C19 inhib | PLK1 inh | CYP2C9 inh | CYP2C9 activ | CYP2C19 activ
CS(=O)(=O)N(CC(=O)Nc1ccccc1C(=O)NCc1ccccc1)c1ccc2c(c1)OCCO2 | 14 | 36 | 2 | 94* | 0.1 | 0.6
CCOc1cc(/C=C2\C(=O)N(c3nc(-c4ccc(Br)cc4)cs3)N=C2c2ccccc2)ccc1O | 4 | 25 | -20 | 87* | 0.1 | 0.7
O=C(c1ccco1)N1CCN(CC(O)COc2ccc3oc4ccccc4c3c2)CC1 (centres undefined) | 11 | 15 | -5 | 51* | 0.5 | 0.9
Nn1c(-c2ccco2)n[nH]c1=S | 9 | 2 | -5 | 9 | 0.9 | 1
NCCCN1CCOCC1 | 7 | 5 | -6 | -3 | 1 | 1
CCN(CC)S(=O)(=O)c1ccc(C(=O)N2CCN=C2SCc2cccnc2)cc1 | 23 | 38 | -17 | 48 | 0.5 | 0.6
COC(=O)c1ccc(CSc2nc3ccccc3o2)cc1 | -2 | 4 | -9 | -15 | 1.2 | 1
CC(=O)c1c(N2CCCC2)[nH]c(-c2ccccc2)nc1=S | -14 | 51* | -7 | 25 | 0.8 | 0.5
COCCOC(=O)C1=C(C)NC2=C(C(=O)CC(C)(C)C2)C1c1cc2c(cc1Br)OCO2 (centres undefined) | 16 | 94* | -1 | 81* | 0.2 | 0.1
Cc1sc2nc(SCc3nc(-c4ccccc4)no3)n(-c3ccccc3)c(=O)c2c1C | 15 | nt | -9 | nt | nt | nt
CCOC(=O)C1(C)NC(c2ccc(N(C)C)cc2)C2C(=O)N(c3ccc(OC)cc3)C(=O)C21 (centres undefined) | 14 | 57* | -1 | 22 | 0.8 | 0.4
CC1CC(C)CN(Cc2nc3c(c(=O)n(C)c(=O)n3C)n2CCN2CCOCC2)C1 (centres undefined) | 5 | 7 | -5 | 19 | 0.8 | 0.9
O=C(/C=C/c1ccccc1)Nc1ncn[nH]1 | -33 | 17 | -6 | 12 | 0.9 | 0.8
O=C1/C(=C\Nc2ccc(Cl)cc2)CCN1c1ncccn1 | -26 | 20 | -2 | 45 | 0.6 | 0.8
Cc1ccccc1OCC(O)Cn1c(NCc2ccco2)nc2c1c(=O)n(C)c(=O)n2C (centres undefined) | 30 | 87* | -7 | 93* | 0.1 | 0.1
COC(=O)CSc1snnc1-c1ccc(Cl)cc1Cl | -8 | 77* | -10 | 36 | 0.6 | 0.2
CC(C)OCCCNC(=O)c1cccs1 | -17 | 46 | 3 | 8 | 0.9 | 0.5
CCn1c(CSc2nc3ccccc3n2C)nc2ccccc21 | nt | 86* | nt | 38 | 0.6 | 0.1
CCOC(=O)N1CCN(Cc2nc3c(c(=O)[nH]c(=O)n3C)n2CCCc2ccccc2)CC1 | -1 | 5 | -5 | 34 | 0.7 | 1
CCCOc1ccc(CC(=O)NCc2ccco2)cc1OC | 9 | 63* | -6 | 43 | 0.6 | 0.4
COc1ccccc1N1CCN(C(=O)C(Sc2ccccc2)c2ccccc2)CC1 (centres undefined) | 8 | 61* | -9 | 59* | 0.4 | 0.4
Cc1ccc(O)c(-c2cc(-c3cccc(F)c3)n[nH]2)c1 | -8 | 33 | 4 | 69* | 0.3 | 0.7
CN(C)C(=O)Nc1cnc2ccccc2c1 | 13 | -7 | -6 | 4 | 1 | 1.1
COC(=O)C1=C(C)NC(=O)/C1=C\c1cc(C)n(-c2ccccc2C)c1C | 11 | 4 | 2 | 4 | 1 | 1
Cc1ccccc1CSc1nccn1-c1ccccc1 | -2 | 82* | -9 | 57* | 0.4 | 0.2
SMILES | PLK1 PBD inh | CYP2C19 inhib | PLK1 inh | CYP2C9 inh | CYP2C9 activ | CYP2C19 activ
CC12CN3CC(C)(CN(C1)C3c1cc(Br)ccc1O)C2=O (centres undefined) | 30 | 52* | 1 | 4 | 1 | 0.5
COc1ccc(S(=O)(=O)Nc2cccc(Cl)c2)cc1OC | -2 | 93* | -3 | -53 | 1.5 | 0.1
CCc1ccc2c(c1)cc(CN(C(=S)Nc1ccc(Cl)cc1)C1CC1)c1nnnn12 | -21 | 8 | -12 | 78* | 0.2 | 0.9
CCn1c(SCC(=O)c2cc(OC)ccc2OC)nnc1-c1ccncc1 | 29 | nt | -7 | nt | nt | nt
O=C(CSc1nc2ccccc2[nH]1)NCCCn1ccnc1 | nt | 92* | nt | 95* | 0.1 | 0.1
O=C(Nc1ccccc1C(=O)Nc1ccc2c(c1)OCO2)c1ccco1 | 12 | 51* | -13 | 97* | 0 | 0.5
CCc1c(C)nc(SCCOc2ccc(OC(C)C)cc2)[nH]c1=O | 2 | -14 | -15 | 0 | 1 | 1.1
COc1ccc(-n2c(-c3ccco3)n[nH]c2=S)cc1 | -1 | 42 | -8 | -4 | 1 | 0.6
CCn1c(SCC(=O)N2CCN(c3ccccc3)CC2)nnc1-c1c[nH]c2ccccc12 | 4 | 64* | -9 | -11 | 1.1 | 0.4
CC(=O)c1ccc(N2CCN(C(=O)COc3ccccc3F)CC2)c(F)c1 | 2 | nt | -12 | nt | nt | nt
CCOC(=O)C1=C(C)NC(=O)NC1c1cc(C)sc1C (centres undefined) | -10 | 7 | -6 | 0 | 1 | 0.9
C/C(=N\NC(=O)c1c(Cl)c(C)nn1C)c1cccc(NC(=O)COc2ccc(Cl)cc2)c1 | -8 | 34 | -12 | 40 | 0.6 | 0.7
Cn1c2c(c3ccccc31)CCSC2=O | 0 | 24 | -9 | 16 | 0.8 | 0.8
Cc1cc(NC(=O)CSc2nc3ccccc3s2)no1 | 12 | 34 | -10 | 26 | 0.7 | 0.7
CCOC(=O)c1ccc(N2Cc3ccccc3C2=N)cc1 | 8 | 42 | -8 | 85* | 0.2 | 0.6
Cn1nc(-c2ccc(Cl)cc2)c2cc(C(=O)NC3CC3)sc21 | -10 | 4 | -1 | -1 | 1 | 1
COc1ccc2nc(NC(=O)c3ccc4ncsc4c3)sc2c1 | 1 | -6 | -7 | 54* | 0.5 | 1.1
CCOc1ccccc1NC(=O)c1cccc(NC(=O)c2ccco2)c1 | 6 | 76* | -15 | -91 | 1.9 | 0.2
COc1cc(OC)cc(C(=O)NC(C(=O)NCCN(C)C)C23CC4CC(CC(C4)C2)C3)c1 (centres undefined) | 5 | 93* | -5 | 2 | 1 | 0.1
CC(C)CC(=O)N1CCN(S(=O)(=O)c2ccc(F)cc2)CC1 | -18 | 25 | -9 | 19 | 0.8 | 0.7
COc1ccc(NS(=O)(=O)c2ccc(S(=O)(=O)N3CCCC3)cc2)cc1Cl | -26 | 98* | -7 | 97* | 0 | 0
N#Cc1nc(-c2ccccc2F)oc1NC1CCCCC1 | -17 | 33 | 4 | 28 | 0.7 | 0.7
CCS(=O)(=O)CCSC(=N)N | -8 | 17 | -12 | 34 | 0.7 | 0.8
CCOC(=O)c1[nH]c2ccc(C)cc2c1NC(=O)CN1CCCCC1 | 22 | 60* | -12 | 30 | 0.7 | 0.4
COc1ccccc1NC(=O)CSc1nnnn1-c1ccc(C)cc1 | 6 | nt | -7 | nt | nt | nt
CCOC(=O)C1=C(C)N=C2SC(C)C(=O)N2C1/C=C/c1ccccc1OC (centres undefined) | -10 | 49 | 2 | 80* | 0.2 | 0.5
C/C(N)=C(/C#N)C(=O)CSc1ccc2c(c1)OCCO2 | 7 | 95* | -11 | 19 | 0.8 | 0.1

Screens: PubChem BioAssay, several laboratories
